Inconclusive results are not listed. Where a call stands in place of a potency, no number is given. The source made the active and inactive calls. Calls come from the whole dose curve.
Assay: qHTS assay to identify small molecule agonists of the hypoxia (HIF-1) signaling pathway - cell viability counter screen (AID 1224844); note: nearly all actives have a fitted effect of over 50% in size
Conditions: HRE-bla ME-180 viability, CellTiter-Glo luminescence, 17 h; series mostly up to 76.8 µM
Text: National Center for Advancing Translational Sciences [NCATS]
NIH Chemical Genomics Center [NCGC]
U.S. Environmental Protection Agency [EPA]
National Institutes of Environmental Health Sciences [NIEHS]
National Toxicology Program [NTP]
U.S. Food and Drug Administration [FDA]
Hypoxia-inducible factor-1 (HIF-1) is the major hypoxia-regulated transcription factor that controls cellular responses to low oxygen concentration. HIF-1 is composed of two subunits: hypoxia responsive HIF-1-alpha and constitutively expressed HIF-1-beta, which is also known as aryl hydrocarbon receptor nuclear translocator. During hypoxic conditions, HIF-1-alpha heterodimerizes with HIF-1-beta and translocates into the nucleus where the HIF-1 complex binds to the hypoxia-response element (HRE) and activates expression of target genes such as VEGF (vascular endothelial growth factor). The HIF-1 pathway is essential to normal growth and development, and is involved in the pathophysiology of cancer, inflammation, and ischemia.
Using a beta-lactamase reporter-gene under control of the hypoxia response element, a cell-based assay [CellSensor(TM) HRE-bla ME-180 from Life Technologies, Carlsbad, CA] was used to measure hypoxia-induced signaling. Tox21 10K library compounds were measured for their ability to induce the reporter gene activity. The cytotoxicity of the Tox21 compound library against HRE-bla ME-180 cell line was tested in parallel by measuring cell viability using CellTiter-Glo assay (Promega, Madison, WI) in the same assay wells.
Tox21 Assay Protocol Summary:
HRE-bla ME-180 cells were dispensed at 2,000 cells per well in 6 uL of assay medium containing 0.5% dialyzed FBS into black wall/clear-bottom 1536-well plates using a Multidrop Combi (Thermo Scientific, Waltham, MA) dispenser. After the assay plates were incubated at 37C and 5% CO2 for 5 hrs, 23 nL of compounds dissolved in DMSO, positive controls or DMSO only was transferred to each well of the assay plate using a Pintool station (Kalypsys, San Diego, CA). The assay plates were incubated at 37C and 5% CO2 for 17 hrs. One uL of LiveBLAzerTM B/G FRET substrate (CCF4-AM) (Life Technologies) was added to each well using a Flying Reagent Dispenser (FRD, Aurora Discovery, San Diego, CA). After 2 hr incubation at room temperature, fluorescence intensity (405 nm excitation, 460 nm and 530 nm emissions) was measured using an Envision plate reader (PerkinElmer, Shelton, CT). For cytotoxicity, 4 ul/well of CellTiter-Glo reagent was added into the assay plates using an FRD. After 30 min incubation at room temperature, the luminescence intensity was measured using a ViewLux plate reader (PerkinElmer).

Compound | Potency
CCC(Cl)[N+](=O)[O-] (stereo not given) | inactive
CCCCc1c(C)nc(NCC)[nH]c1=O | inactive
CC1CCCCC1NC(=O)Nc1ccccc1 (stereo not given) | inactive
O=C(N[C@H]1CN2CCC1CC2)c1cc2ccoc2cn1 | inactive
CN/C(=N\[N+](=O)[O-])NCC1CCOC1 (stereo not given) | inactive
O=C(CCN1CC1)OCC(CO)(COC(=O)CCN1CC1)COC(=O)CCN1CC1 | inactive
C=C(C)[C@@H]1CC=C(C=O)CC1 | inactive
CCS(=O)(=O)CCSP(=O)(OC)OC | inactive
CC(C)CC#N | inactive
CC(COc1ccc(Oc2ccccc2)cc1)Oc1ccccn1 (stereo not given) | inactive
CSc1ccc(C(=O)C(C)(C)N2CCOCC2)cc1 | inactive
CCSC(=O)N(CC)C1CCCCC1 | inactive
Nc1cnn(-c2ccccc2)c(=O)c1Cl | inactive
CCOP(=S)(OCC)SCSc1ccc(Cl)cc1 | inactive
CCOP(=S)(OCC)Oc1ncn(-c2ccccc2)n1 | inactive
Clc1cccc(N2CCNCC2)c1 | inactive
CCOC(=O)CP(=O)(OCC)OCC | inactive
CCN(Cc1ccc(Cl)nc1)/C(=C/[N+](=O)[O-])NC | inactive
Cc1cnc[nH]1 | inactive
CN1CCN(C(=O)O[C@H]2c3nccnc3C(=O)N2c2ccc(Cl)cn2)CC1 | inactive

Compound | Potency
Cc1ncc(CNC(=O)N(CCCl)N=O)c(N)n1 | inactive
CC1(C)C(=O)NC(=O)NC1=O | inactive
CCc1cc2c(s1)-n1c(C)nnc1CN=C2c1ccccc1Cl | inactive
CC(N)=S | inactive
ClC(Cl)C(Cl)Cl | inactive
C[N+](C)=CCl | inactive
O=C1OC(c2ccc(O)c(S(=O)(=O)O)c2)(c2ccc(O)c(S(=O)(=O)O)c2)c2c(Br)c(Br)c(Br)c(Br)c21 | inactive
O=[N+]([O-])c1cccc2cccnc12 | inactive
[As]#[In] | inactive
CC(C)NCC(O)c1ccc(N)c(C#N)c1 (stereo not given) | inactive
O=c1oc2ccccc2c(O)c1C1CCCc2ccccc21 (stereo not given) | inactive
CCCCOC(=O)c1ccccc1N | inactive
CC(C)(C)NCC(O)c1cc(Cl)c(N)c(Cl)c1 (stereo not given) | inactive
CC(C(O)c1ccccc1)N(C)C/C=C/c1ccccc1 (stereo not given) | inactive
C#C[C@]1(O)C=C[C@H]2[C@@H]3CCC4=CC(=O)CC[C@@H]4[C@H]3CC[C@@]21CC | inactive
CCC1(c2ccccc2)C(=O)NC(=O)NC1=O | inactive
CNC(=O)Oc1ccccc1C1OCCO1 | inactive
Nc1cc(Cl)ccc1O | inactive
CN1C[C@@H](NS(=O)(=O)N(C)C)C[C@@H]2c3cccc4c3c(cn4C)C[C@H]21 | inactive
CCNc1nc(NC(C)C)nc(OC)n1 | inactive

Source: PubChem BioAssay (Tox21)
